TTR transcr act – TTR transcription activation, primary screen; SH-SY5Y TTR promoter Gaussia luciferase, luminescence; 100% = recombinant luciferase protein wells; AID 1117267; activation, % at 16.7 µM; 92,000 compounds, 1.3% hits;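 active = activation above the mean of all tested compounds plus 3 SD, cut at about 9.5% in these data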;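 also: cells exposed to compounds for one day before reading; 0% = median of all test compound wells on the plate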
HuH7 TTR inh – HuH7 TTR transcription inhibition, counter-screen; shares compounds with TTR transcr act; HuH7 TTR promoter-Gaussia luciferase reporter, luminescence; inhibition, % at 16.7 µM; 1,100 compounds, 4% hits; AID 1117279;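 active = average inhibition above the solvent-only control wells' mean plus 3 SD, cut at about 15% in these data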;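 also: 0% = cells with DMSO only and 100% = cells with inhibitor control FD; inhibitors lower well luminescence so higher value means more inhibition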
TTR act confirm – confirmation of human transthyretin transcription activators. shares compounds with TTR transcr act. SHSY5Y TTR promoter Gaussia luciferase, luminescence; 100% = purified Lucia enzyme wells, no cells. activation, % at 16.7 µM. 1,100 tested, under 10 active. AID 1117280;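 active = mean activation above a set limit taken from the earlier primary screen, cut at about 11% in these data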;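 also: 0% = DMSO-treated cells and 100% = recombinant Lucia luciferase without cells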
Starred values were filed as active, the others as inactive. Shown is part of a subset that was picked to be rich in hits.

SMILES	TTR transcr act	others
O=C1CCC[C@H]2C[C@H](NCc3cccs3)CC[C@]23CCCN13	0.5
COc1cccc(/C=N/NC(=O)c2cc(C34CC5CC(CC(C5)C3)C4)[nH]n2)c1	16.8*	HuH7 TTR inh=-11.6;TTR act confirm=0.3
CC(C)NC(=O)C1(C)CN(S(C)(=O)=O)CC(=O)N1Cc1cccc(C(F)(F)F)c1 (centres undefined)	-1.0
O=C(/C=C/NCc1cccnc1)c1ccc(Br)cc1	-1.4
CCSc1nc2sc3c(c2c(=O)n1-c1ccccc1C)CCN(C)C3	-1.3
COc1cc2oc(=O)cc(CN(Cc3ccccc3)Cc3ccccc3)c2cc1Cl	0.1
CN(C)c1nc(N)c(C#N)c(C#N)c1C#N	1.4
O[C@@H]1CN(CC2CCCCC2)[C@@H](c2ccccc2)C[C@H]1n1cc(C2CC2)nn1	-0.1
NC(=O)CC(NC(=O)Cc1ccc(Br)cc1)c1ccc(NC2CCCC2)c([N+](=O)[O-])c1 (centres undefined)	1.5
CCOC(=O)C1=CN(Cc2ccco2)S(=O)(=O)NC1c1ccc(Br)cc1F (centres undefined)	-1.2
CC(=O)Nc1cccc(-c2ccnc3c2CC(C(=O)NCc2ccc(N(C)C)cc2)O3)c1 (centres undefined)	-0.5
Cc1ccc(CNC2CCC23CCC(c2ccccc2)CC3)o1 (centres undefined)	-0.7
COC(=O)[C@@]12C[C@@H](CC(=O)NCCC(C)C)C(=O)N(Cc3ccccc3)C1=CCC(C)(C)C2	0.1
O=C(c1ccc2c(c1)OCO2)N1CCN(c2ccccc2)CC1	5.7
O=C(NCCc1nc2ccccc2[nH]1)c1cccc(Br)c1	3.7
CCN1CCN(c2nc3c(C)cccn3c(=O)c2/C=C(\C#N)C(=O)NC)CC1	-1.1
Cc1c(N(C)C(=O)c2ccc3c(c2)OCO3)c(=O)n(-c2ccccc2)n1C	-2.0
Cc1nc(C)n(CC(C)C(=O)N2CCN(S(=O)(=O)c3ccc(Cl)cc3)CC2)n1 (centres undefined)	-2.3
Cc1ccc(C(=O)Nc2cc3c(oc2=O)CCCC3=O)cc1	27.5*	HuH7 TTR inh=8.2;TTR act confirm=-0.1
O=C(O)CC(NC(=O)C12CC3CC(CC(C3)C1)C2)c1ccc(F)cc1 (centres undefined)	-0.2
Cn1ccc2c(-c3ccc(C(C)(C)C)cc3)cc3c(c21)C1CCC3C1 (centres undefined)	-1.1
Cc1ccc(Nc2ccc([N+](=O)[O-])cn2)cc1Cl	0.9
COC(=O)Cn1c2ccccc2c(=O)n1C(C)C	0.5
Nc1nc2ccc(Cl)cc2cc1C(=O)NC1CC1	1.5
O=S1(=O)CC(N2CCCCC2)C1CN1CCCCC1 (centres undefined)	0.5
SMILES	TTR transcr act	others
CCC(=O)N1CCCC1(C)C(=O)Nc1ccc(C)c(C)c1 (centres undefined)	0.6
CN1CCc2c(sc3nc(SCC(=O)N4CCCCC4)n(-c4ccccc4)c(=O)c23)C1	8.0
CC(=O)Nc1ccc(NC(=O)C(C)OC(=O)CCCOc2ccc(Cl)c(C)c2)cc1 (centres undefined)	-1.1
COc1ccc(NS(=O)(=O)c2ccc(C(=O)N(C)Cc3ccc(C)o3)cc2)cc1	-0.7
Cc1cc(C)c(C(=O)C[n+]2cccc(C(N)=O)c2)c(C)c1	13.7*	HuH7 TTR inh=-8.7;TTR act confirm=-0.1
CC(=O)c1ccc(NC(=O)CCc2c(C)nn(-c3ccc(N4CCOCC4)nn3)c2C)cc1	-1.8
COc1ccc(CC(=O)Nc2ccc(N(C)C)c3ccccc23)cc1	2.5
O=S(=O)(c1cc(Cl)ccc1Cl)N1CCC2(CC1)OCCO2	11.8*	HuH7 TTR inh=-5.6;TTR act confirm=-0.6
c1ccc(SCc2nc3ccccc3[nH]2)nc1	14.0*	HuH7 TTR inh=-23.0;TTR act confirm=1.3
Cc1cccc(N2CCN(C(=O)N3CCOCC3)CC2)c1C	0.9
CC(C)Sc1nnc(NC(=O)c2ccc3c(c2)OCO3)s1	0.2
COc1ccccc1C(=O)NC(=O)CSc1cccc[n+]1[O-]	-1.0
CCOC(=O)CC1(C)NC(C(=O)O)C(C)(C)S1 (centres undefined)	-0.1
C#CCOCCOCCOCCNc1nc(N2CCN(C(=O)Cn3cc(CCO)nn3)CC2)nc(N2CCN(C(=O)[C@H]([C@@H](C)O)n3cc(CCCCN)nn3)CC2)n1	11.2*	HuH7 TTR inh=-8.7;TTR act confirm=0.3
CCOC(=O)CCSc1nc(C)c2cc(C)c(C)cc2n1	14.5*	HuH7 TTR inh=-4.7;TTR act confirm=-1.7
CC(C)(C)c1nnc(NS(=O)(=O)c2cc(Cl)ccc2Cl)s1	2.0
CCOC(=O)N1CCN(C2CCCN(C(=O)c3ccccc3SC)C2)CC1 (centres undefined)	1.1
O=S(=O)(Nc1ccc2c(c1)OCCO2)c1cccc2nsnc12	1.1
CSc1ccccc1C(=O)Nc1cccc(N(C)S(C)(=O)=O)c1	0.5
Cc1ccc(N(C(C)C(=O)O)S(=O)(=O)c2c(C)[nH]c(=O)[nH]c2=O)cc1 (centres undefined)	10.2*	HuH7 TTR inh=-13.1;TTR act confirm=0.1
COCCSc1ccccc1C(=O)N1CCN(c2ccccc2)CC1	0.3
Cc1cc(=O)[nH]c(SCC(=O)Nc2ccc(S(=O)(=O)N3CCCCC3)cc2)n1	12.9*	HuH7 TTR inh=-1.7;TTR act confirm=0.1
O=C(c1ccccc1)N1CCN(Cc2cccc(Oc3ccccc3)c2)CC1	-1.9
CCCn1nnc(NC(=O)c2ccc(Br)cc2)n1	-2.6
O=S1(=O)c2ccc(N3CCCC3)cc2Oc2ccccc2CN1Cc1cn(Cc2ccc(F)cc2)nn1	0.4
SMILES	TTR transcr act	others
O=C(CCc1ccccc1)NCCCN1CCOCC1	0.8
CC(=O)c1ccc(CC2SC(N)=NC2=O)cc1 (centres undefined)	2.5
COc1ccc(NC(=S)Nc2ccc(S(=O)(=O)N3CCCCC3)cc2)cc1	12.1*	HuH7 TTR inh=12.4;TTR act confirm=-0.1
COC(=O)C1=C(C)NC(=O)/C1=C\c1cc(C)n(-c2ccccc2F)c1C	1.4
Cc1cc(NC(=O)CSc2n[nH]c(-c3cccs3)n2)no1	4.0
Cc1cn(S(=O)(=O)c2ccc(Cl)cc2)c(C)n1	2.4
CCN(CC)C(=O)c1nc[nH]c1C(=O)N(CC)CC	-3.0
O=C(Cc1ccc(F)cc1)N/N=C/c1ccccn1	0.7
CCOC(=O)N1CCN(C(=O)Cn2nc(C)c3sc4ccccc4c3c2=O)CC1	-1.5
CCOc1ccc(C(=O)N[C@H](C(=O)Nc2ccccc2OC)C(C)C)cc1	1.8
O=C(O)c1ccc(N2CC3CC(C2)c2cccc(=O)n2C3)c(NC(=S)Nc2ccc(Cl)cc2Cl)c1 (centres undefined)	10.6*	HuH7 TTR inh=-3.9;TTR act confirm=0.1
COC(=O)[C@]12C[C@H](CC(=O)NCCCN3CCCC3=O)C(=O)N(Cc3cccc4ccccc34)C1=C[C@H](C1CCCC1)O[C@@H]2C	-0.6
N#Cc1cccc(NC(=O)O[C@@H]2CC[C@@]34CCCN3C(=O)CCC[C@H]4C2)c1	1.7
CCc1c(C2(O)CCCCC2)[nH]c2cnccc12	12.7*	HuH7 TTR inh=-3.8;TTR act confirm=-0.1
O=C(CC[C@H]1O[C@@H](n2ccc(=O)[nH]c2=O)[C@H](O)[C@@H]1O)N[C@@H](Cc1ccccc1)C(=O)NCc1ccccc1	15.0*	HuH7 TTR inh=-9.3;TTR act confirm=-0.9
Cc1nc2c(Br)cc(Br)cc2c(=O)n1-c1ccccc1NC1OCC(O)C(O)C1O (centres undefined)	-0.1
Cc1ccccc1-c1cc2nc(NCc3ccc4occc4c3)n(C)c(=O)c2s1	-1.8
CCOc1ccc(C(=O)NC2CCN(C(=O)NCc3ccccc3)CC2)cc1	-0.6
CN1C(=O)/C(=C/c2ccc(OCc3ccccc3F)cc2)N(C)C1=S	-0.3
CCCc1cc(=O)[nH]c(SCC(=O)Nc2ccc3ccccc3c2)n1	0.6
CCCCOc1ccc(Cc2c(O)nc(SC)[nH]c2=O)cc1	9.9*	HuH7 TTR inh=-22.0;TTR act confirm=0.6
CCCc1nc2cc(C)c(Br)c(C)n2c1CC1CCCCC1	-1.6
NC(=O)CC(NC(=O)Cc1ccc(Br)cc1)c1ccc(NC2CCCCCC2)c([N+](=O)[O-])c1 (centres undefined)	10.0*	HuH7 TTR inh=-7.6;TTR act confirm=0.4
